Laboratory results from paper PMC5540273 (PLoS ONE, 2017).

How the values were obtained:
Conditions in all cases: concentration: 1 μM, replicates: in singlicate; n = 1
DCAMKL2 = system: T1, DCAMKL2
T1 construct: gene DCLK2

DCAMKL3 = system: T2, DCAMKL3
T2 construct: gene DCLK3

DDR1 = system: DDR1
DDR2 = system: DDR2
DLK = system: T3, DLK
T3 construct: gene MAP3K12

DMPK2 = system: T4, DMPK2
T4 construct: gene CDC42BPG

DMPK = system: DMPK
DRAK1 = system: T5, DRAK1
T5 construct: gene STK17A

DRAK2 = system: T6, DRAK2
T6 construct: gene STK17B

DYRK1A = system: DYRK1A
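Further: KINOMEscan kinase panel screen.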

Structure (SMILES)	%Inh (DCAMKL2) [%]	%Inh (DCAMKL3) [%]	%Inh (DDR1) [%]	%Inh (DDR2) [%]	%Inh (DLK) [%]	%Inh (DMPK2) [%]	%Inh (DMPK) [%]	%Inh (DRAK1) [%]	%Inh (DRAK2) [%]	%Inh (DYRK1A) [%]
Clc1ccc(-c2nn3ncccc3c2-c2ccnc(Nc3ccc4c(c3)OCCO4)n2)cc1 [GW829116]	0	0	98.5	95.9	0	92.9	0	0	0	0
COc1cc(Nc2ncc3c(C)nc(-c4cc5ccccc5[nH]4)n3n2)cc(OC)c1OC [GW869516]	0	0	52	52	22	0	0	30	10	85
c1ccc(-c2n[nH]cc2Nc2ccnc3ccccc23)nc1 [GW694077]	0	12	0	10	74	0	0	99.4	0	99.9
Cc1ccc(F)c(C(=O)Nc2cccc(-c3nn4ccccc4c3-c3ccnc(Nc4cccc(F)c4)n3)c2)c1F [GSK361061]	13	70	100	87	7	85	13	0	0	11
O=C(O)C(F)(F)F.O=C(O)C(F)(F)F.O=c1[nH]ccc2nc(N[C@@H]3CCCNC3)nc(Nc3ccc(S(=O)(=O)N4CCOCC4)cc3)c12 [GSK2177277]	100	99.5	18	82	95.6	92.7	99.7	98.4	94	84
CCCCc1nn2ncccc2c1-c1ccnc(Nc2ccc(N3CCN(C)CC3)cc2)n1 [GW684941]	25	2	100	96.2	47	50	0	5	0	17
COc1ccc(Nc2nccc(N3CCC(NC(=O)Nc4cccc(OC)c4)C3)n2)cc1 (stereo not shown) [GSK1379742]	0	13	8	24	46	0	0	8	0	4
COc1cc(Nc2nccc(-c3c(-c4cccc(NC(=O)c5c(F)cccc5F)c4)nn4ccccc34)n2)cc(OC)c1OC [GSK323521]	11	11	90.3	61	3	49	9	0	0	13
CN1CCN(Cc2cccc(-c3ccc4c(Nc5ccc(Oc6ccccc6)cc5)ccnc4c3)c2)CC1 [GW578342]	1	59	9	33	41	0	0	10	0	1
CCc1ccc(-c2ccc3c(c2)-c2c(cnn2C)S(=O)(=O)N3C)cc1	0	0	0	2	0	0	0	0	0	0
COCCOCCOc1cc2ncc3c4ccc(C#N)cc4[nH]c3c2cc1OC	14	66	0	0	71	0	3	100	100	99
FC(F)(F)c1ccc(/C=C/c2cncnc2Nc2ccc3[nH]c(Cc4ccccc4)nc3c2)cc1 [GW709199]	7	21	0	36	0	0	0	0	7	0
Cl.NC(=O)c1cccc(Nc2nccc(Nc3ccc(Oc4c(Cl)cccc4Cl)c(Cl)c3)n2)c1 [GW659009]	0	0	0	0	0	64	0	0	0	3
Cc1cccc(Nc2nc(N[C@H]3CCNC3)ncc2C(N)=O)c1.Cl [GSK2197149]	30	0	0	0	35	4	0	53	22	24
CN(C)Cc1ccc(-c2ccc3c(Nc4ccc(Oc5ccccn5)cc4)ccnc3c2)o1 [GW567148]	0	0	38	45	69	0	0	4	0	13
c1ccc(Oc2ccc(Nc3ccnc4cc(-c5ccc(CNCCN6CCOCC6)o5)ccc34)cc2)nc1 [GW567145]	0	0	0	50	49	0	0	2	54	0
